# Screens from PubChem BioAssay.
# A selection: hits, their analogues and other compounds. The true share with any hit is near 6.7%.
# Mtb FBA inh = inhibits M. tuberculosis FBA enzyme; P9WQA3; purified M. tuberculosis FBA, fluorescence read-out; inhibition, % at 1 µM; 2.3% of 360,000 active; in the data active = inhibition above about 27%
# Anthrax LF prot = inhibitors of Bacillus anthracis lethal factor protease; P15917; multiplex microsphere protease cleavage assay, LF; inhibition, % at 10 µM; 0.12% of 360,000 active
# Target sequence (P15917 whole entry, looked up): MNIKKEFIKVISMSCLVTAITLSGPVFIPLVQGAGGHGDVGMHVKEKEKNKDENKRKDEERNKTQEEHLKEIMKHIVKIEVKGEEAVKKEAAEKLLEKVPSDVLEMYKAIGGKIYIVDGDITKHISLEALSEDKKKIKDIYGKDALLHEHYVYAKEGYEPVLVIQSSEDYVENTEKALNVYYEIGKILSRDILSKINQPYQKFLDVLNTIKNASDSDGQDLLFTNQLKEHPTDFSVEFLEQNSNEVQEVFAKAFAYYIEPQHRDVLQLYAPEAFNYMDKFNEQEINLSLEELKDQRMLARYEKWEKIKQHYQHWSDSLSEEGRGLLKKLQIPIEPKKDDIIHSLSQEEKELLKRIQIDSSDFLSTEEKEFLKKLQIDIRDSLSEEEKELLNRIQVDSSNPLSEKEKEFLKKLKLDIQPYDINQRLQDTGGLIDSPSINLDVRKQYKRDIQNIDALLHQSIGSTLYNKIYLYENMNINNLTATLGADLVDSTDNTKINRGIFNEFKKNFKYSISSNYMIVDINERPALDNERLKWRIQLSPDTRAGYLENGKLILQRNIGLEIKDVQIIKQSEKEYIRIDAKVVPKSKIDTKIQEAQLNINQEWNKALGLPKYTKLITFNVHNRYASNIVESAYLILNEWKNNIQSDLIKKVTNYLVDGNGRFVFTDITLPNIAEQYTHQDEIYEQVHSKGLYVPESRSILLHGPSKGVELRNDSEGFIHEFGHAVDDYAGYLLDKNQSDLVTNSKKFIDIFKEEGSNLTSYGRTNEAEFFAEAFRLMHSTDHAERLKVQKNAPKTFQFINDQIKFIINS
# GDH-TPI inh = inhibits GDH-TPI coupling enzymes, artifact for Mtb FBA screen; GDH-TPI coupled enzyme counterscreen, NADH absorbance; inhibition, % at 4.8 µM; 1.2% of 360,000 active; AID 588335; in the data active = inhibition above about 30%
# BoNT A protease = BoNT A light chain protease inhibition; AID 588499; multiplex microsphere protease substrate cleavage, flow cytometry; 0.17% of 360,000 active; inhibition, % at 10 µM
# BoNT F protease = inhibitors of Botulinum neurotoxin F light chain protease. Multiplex microsphere protease cleavage assay, flow cytometry. AID 588497. inhibition, % at 10 µM. 0.22% of 360,000 active; in the data active = inhibition above about 35%, passing the limit was not always enough; inconclusive = no clear call, values can overlap the other calls
# Bead autofluor = compound fluorescence in toxin protease inhibitor counterscreen | compound autofluorescence counterscreen, microsphere flow cytometry; hits give high values | fluorescence intensity (no concentration beside the values) | 3.1% of 360,000 active | AID 624483; in the data active = fluorescence intensity above about 16000; inconclusive = no clear call, values can overlap the other calls
# Numbers stand for hits; 0 = inactive; ? = inconclusive; + = active, no number. Cut-off read from the data, not from the text of the source, unless noted: active = inhibition above about 30%; inconclusive = no clear call, values can overlap the other calls; inactive = below that.
SMILES,Mtb FBA inh,Anthrax LF prot,GDH-TPI inh,BoNT A protease,BoNT F protease,Bead autofluor
CC(C)=CCn1c2ccc(NC(=O)Nc3cccnc3)cc2c(=O)n1C,141.4,0,0,0,0,0
C=C(C)C(C)(C#CCN1CCCC1)OC(C)=O (stereo not drawn),0,0,0,0,0,18876
COCCNC(=S)NNC(=O)c1ccco1,0,0,0,0,0,23531
O=C(c1cc2ccccc2o1)N1CCN(S(=O)(=O)c2c(F)cccc2F)CC1,0,0,0,0,0,20189
O=C(NCc1ccccc1)C(c1cccs1)N(C(=O)c1csnn1)C1CC1 (stereo not drawn),0,0,0,0,0,21285
COc1ccc(C2C=C(c3ccccc3)Nc3nnnn32)cc1 (stereo not drawn),0,0,0,0,0,0
CCOC(=O)N1CCN(C(=O)CCc2ccc(S(=O)(=O)NCCc3ccccc3)cc2)CC1,0,0,0,0,0,22791
CCOC(=O)c1[nH]c2cc3c(cc2c1CCCN1C(=O)c2ccccc2C1=O)OCCO3,0,0,0,?,0,19746
O=C(N1CCOCC1)N1CCN(S(=O)(=O)c2ccc(Cl)cc2)CC1,0,0,0,0,?,0
COCCCN1CCN(c2nnc3n2-c2sc(Br)cc2C(c2ccccc2Cl)=NC3)CC1,0,0,0,0,0,0
COC(=O)C(C)(N)Cc1ccc(O)cc1 (stereo not drawn),0,0,0,0,0,0
O=C1CC(c2ccc(Cl)cc2)n2nc(NS(=O)(=O)c3ccc(F)cc3)nc2N1 (stereo not drawn),0,0,0,0,0,0
Cc1ccc(-c2cc(C(F)(F)F)n3ncc(C(=O)N4CCN(C)CC4)c3n2)cc1,0,0,0,0,0,0
O=C1Nc2cc(C(=O)N3CCN(c4ccccn4)CC3)ccc2S/C1=C\c1ccccc1,0,0,0,0,0,0
O=C(N/N=C\c1ccccc1OCc1ccccc1)c1ccco1,0,0,0,0,0,0
CCn1cnc2cc(NCc3ccc(OC)cc3)ccc21,0,0,0,0,0,23891
CC(C)Oc1ccc(C(CCN)C2CCCCC2)cc1 (stereo not drawn),0,0,0,0,0,0
COc1cc(/C=N/n2nnnc2Nc2ccccc2)cc(OC)c1OC,0,0,33.7,0,0,0
Cc1sc2ncnc(SCC(=O)NC3CCCC3)c2c1C,0,0,0,0,0,0
O=C1OC(CN2CCOCC2)CN1N=Cc1ccc([N+](=O)[O-])o1 (stereo not drawn),0,0,32,0,0,0
CCc1ccc(C(=O)COC(=O)c2cccc(N3C(=O)c4c(C)nc5ccccc5c4C3=O)c2)cc1,0,0,0,0,0,0
Cc1cc(C(=O)Nc2ccccc2)c(C)o1,0,0,0,0,0,0
COc1ccc(OC)c(/C=N/Nc2cc(C)nc(N3CCOCC3)n2)c1,0,0,0,0,0,0
COCC(C)n1c(SCc2nc3ccccc3c(=O)[nH]2)nc2ccccc2c1=O (stereo not drawn),0,0,0,0,0,0
O=C(/C=C/c1ccccc1)NNC(=O)C1CC1,0,0,0,0,0,21872
SMILES,Mtb FBA inh,Anthrax LF prot,GDH-TPI inh,BoNT A protease,BoNT F protease,Bead autofluor
O=C(Nc1cccc(C(F)(F)F)c1)/C(=C\c1ccco1)NC(=O)c1cccs1,0,0,34.6,0,0,0
CCC(=O)N(CCC1(C(C)C)CCOC(C)(C)C1)Cc1ccco1 (stereo not drawn),0,0,0,0,0,0
N#Cc1c(NC(=O)Cn2nc(C(F)(F)F)c3c2CCCC3)sc2c1CCC2,0,0,0,0,0,0
OC(COc1ccc(F)cc1Cl)CN1CCC(Cc2ccccc2)CC1 (stereo not drawn),0,0,0,0,0,0
CCN1C(=O)CC(c2ccco2)Sc2ccccc21 (stereo not drawn),0,0,0,0,0,17133
CCc1ccc(CNn2cnnc2SCC(=O)NC(C)(C)C)cc1,0,0,0,0,0,16664
COP(=O)(NC(=O)C(Cl)(Cl)Cl)OC,0,0,0,0,0,0
Cn1c(=O)cc(OCC(=O)NCCCN2CCN(c3ccccc3F)CC2)c2ccccc21,0,0,0,0,0,20602
O=C(c1ccc(Br)o1)N1CCC(Cc2ccccc2)CC1,0,0,0,0,0,0
Cc1ccsc1/C=N/NC(=O)c1nnn(-c2nonc2N)c1-c1ccc2c(c1)OCO2,0,0,32.3,0,0,0
Nc1c(C(=O)NCc2ccco2)nnn1Cc1ccccc1,0,0,0,0,0,0
Cc1ccc(C)c2[nH]c(=O)c(CN(CC3CCCO3)C(=O)NC3CCCCC3)cc12 (stereo not drawn),0,0,0,?,0,19956
CC1=C(C(=O)Nc2ccc([N+](=O)[O-])cc2)C(c2cccc(C(F)(F)F)c2)NC(=S)N1c1ccccc1 (stereo not drawn),0,0,0,0,0,0
O=C(CCN1C(=O)S/C(=C\c2ccccc2)C1=O)N1CCCCC1,0,0,0,0,0,0
Cc1oc(=O)c(NC(=O)c2ccccc2)cc1C(=O)c1ccccc1,0,0,0,0,0,0
Cn1c(=O)c2cc(NC(=O)Nc3cccnc3)ccc2n1Cc1ccc(Cl)cc1,135.0,0,0,0,0,0
Cc1ccc(C2(CC(=O)O)CCOC(C)(C)C2)cc1 (stereo not drawn),0,0,0,?,0,19797
CCOc1ccc(OCC)c(NC(=O)CSc2nc3cccnc3n2C)c1,0,0,0,0,0,0
Cn1c(/C(C#N)=C(\O)c2ccc([N+](=O)[O-])cc2)nc2ccccc21,0,0,0,0,0,0
Cc1cccc(NS(=O)(=O)c2ccc(Oc3ccccc3)cc2)n1,0,0,0,0,0,0
CCn1ncc(C2=NOC(C(=O)Nc3cnn(C45CC6CC(CC(C6)C4)C5)c3)C2)c1C (stereo not drawn),0,0,0,0,0,21886
Cc1ccc(C)c(N(C(=O)Cn2nnc(-c3cccs3)n2)C(C(=O)NC2CCCC2)c2ccncc2)c1 (stereo not drawn),0,0,0,0,0,24211
CNc1cncc(-c2cccc(C(=O)NC3CC3)c2)n1,+,0,0,0,0,0
Cc1cc(C(=O)N/N=C/c2cccn2C)no1,0,0,31.0,0,0,0
O=C(O)c1ccccc1/C=N/n1c(C2CCCCC2)n[nH]c1=S,0,0,0,0,0,0
SMILES,Mtb FBA inh,Anthrax LF prot,GDH-TPI inh,BoNT A protease,BoNT F protease,Bead autofluor
Cc1ccc(C(=O)Nc2ccccc2C(=O)NCc2cccnc2)cc1,0,0,0,0,0,0
COc1ccc(C=CC(=O)c2ccc3cc(OC)c(OC)cc3c2)cc1OC,0,0,31.0,0,0,0
CCn1c(SCC(=O)N/N=C/C=C\c2ccccc2[N+](=O)[O-])nnc1-c1ccccc1,0,0,0,0,0,16357
CCCCn1cnc2cc(NCc3ccncc3)ccc21,0,0,0,0,0,19414
CCCCc1ccc(NC(=O)c2c(C)noc2C)cc1,0,0,0,0,0,17390
CC(C)(C)NC(=O)CN(Cc1cccs1)C(=O)CCN1CCc2ccccc21,0,0,0,0,0,0
CCCc1cc(=O)[nH]c(SCC(N)=O)n1,0,0,0,0,?,0
N#CC(c1ccncc1)(c1ncc(C(F)(F)F)cc1Cl)N1CCOCC1 (stereo not drawn),0,0,0,0,0,0
CCn1c(=O)cc(SCC(=O)NCCCN2CCN(c3ccccc3F)CC2)c2ccccc21,0,0,0,0,0,20693
